Compounds without any hit were thinned out: in the full panel of roughly 79,000, 15% have a hit. Activity calls are given as the source filed them. Rule as the data show it: active = growth inhibition above about 70%; inactive = the rest.
Tests used:
[1] = NCI Yeast Anticancer Drug Screen. Data for the rad50 strain (AID 155);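 also: 0% = growth of vehicle-only cultures of the same strain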; conditions: S. cerevisiae rad50 strain growth inhibition; at 50.0 µM; active compounds read high
How it was run: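 A DNA repair-deficient yeast mutant serves as the test organism; compound-induced growth inhibition is calculated against vehicle-treated cells.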

[2] = NCI Yeast Anticancer Drug Screen. Data for the mec2-1 strain (AID 157); conditions: S. cerevisiae mec2-1 strain, at 50.0 µM, active compounds read high
How it was run: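 Readout is yeast growth inhibition, normalised to vehicle-treated controls, in the mec2-1 strain exposed to compound.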

[3] = NCI Yeast Anticancer Drug Screen. Data for the sgs1 mgt1 strain (AID 161);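 also: 0% = growth of cultures given vehicle only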; conditions: S. cerevisiae sgs1 mgt1 strain, at 50.0 µM, active compounds read high
How it was run: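 Percent growth inhibition was derived by comparing compound-exposed mutant yeast with vehicle-exposed cultures. The strain carries alterations in DNA damage repair.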

[4] = NCI Yeast Anticancer Drug Screen. Data for the cln2 rad14 strain (AID 165);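 also: 0% = growth equal to vehicle treated cultures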; conditions: S. cerevisiae cln2 rad14 strain, at 50.0 µM, active compounds read high
How it was run: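 Relative to vehicle controls, growth inhibition of compound-treated cln2 rad14 yeast was recorded.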

[5] = NCI Yeast Anticancer Drug Screen. Data for the bub3 strain (AID 167); conditions: S. cerevisiae bub3 mutant strain, at 50.0 µM, active compounds read high
How it was run: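 Inhibition values come from growth of compound-treated mutant yeast normalised to vehicle-treated controls.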

[6] = NCI Yeast Anticancer Drug Screen. Data for the mlh1 rad18 strain (AID 175); conditions: S. cerevisiae mlh1 rad18 strain growth inhibition; at 50.0 µM; active compounds read high
How it was run: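 Test agents were incubated with a yeast strain of defined genotype (DNA damage repair defect). Inhibition of growth was derived by comparison with vehicle-exposed cultures.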

Compound | growth inhibition [1] | growth inhibition [2] | growth inhibition [3] | growth inhibition [4] | growth inhibition [5] | growth inhibition [6]
CC1C2=C(CC(C)(C)CC2=O)OC2=C1C(=O)CC(C)(C)C2 | -16.1% (inactive) | -7.9% (inactive) | -7.8% (inactive) | -5.3% (inactive) | 4.65% (inactive) | -3.5% (inactive)
Cn1c(=O)c(-c2ccccc2)cc2ccccc21 | -9.9% (inactive) | -12.9% (inactive) | -3.85% (inactive) | -1.95% (inactive) | -1.15% (inactive) | -16.6% (inactive)
CC(C)CC(NC(=O)COc1cc(Cl)ccc1Cl)C(=O)O (stereo not drawn) | -4.3% (inactive) | 19.2% (inactive) | 6.3% (inactive) | -18.6% (inactive) | -3.25% (inactive) | -40.4% (inactive)
O=[N+]([O-])c1ccc(OS(=O)(=O)Cc2ccccc2)cc1 | 3.8% (inactive) | -9.35% (inactive) | 8.95% (inactive) | -36.6% (inactive) | 3.95% (inactive) | -9.25% (inactive)
Cc1[nH]c(=O)c2ccccc2c1O | 10.6% (inactive) | -8.15% (inactive) | -3.7% (inactive) | 6.35% (inactive) | -17.2% (inactive) | -1.35% (inactive)
Nc1cc2c3c(cccc3c1)NC2=O | 47.5% (inactive) | 14.4% (inactive) | 17.9% (inactive) | 11% (inactive) | -1.5% (inactive) | -12.9% (inactive)
O=C(Nc1cccc(C(=O)NCCCO)c1)/C(=C/c1ccccc1)NC(=O)c1ccccc1 | 0% (inactive) | -1.85% (inactive) | 1.45% (inactive) | 9.35% (inactive) | -2.4% (inactive) | 4.35% (inactive)
S=C1SCN(c2ccc3c(c2)OCO3)CN1c1ccc2c(c1)OCO2 | -24.4% (inactive) | -33.9% (inactive) | 20.9% (inactive) | -0.6% (inactive) | -1.05% (inactive) | -20.1% (inactive)
CC(C)OC(=O)CC#N | -4.55% (inactive) | -9.55% (inactive) | -7.7% (inactive) | -28.7% (inactive) | 0.6% (inactive) | 14.8% (inactive)
CC[N+](C)(CC)CC[N+]1(C)CCCCCCC1 | 12.9% (inactive) | 5.45% (inactive) | 5.8% (inactive) | -40.6% (inactive) | 10.4% (inactive) | 15.6% (inactive)
CC(NC(=O)C(Cc1ccc(OC(=O)c2ccccc2)cc1)NC(=O)OC(C)(C)C)C(=O)NCC(=O)NC(Cc1ccccc1)NC(=O)OCc1ccccc1 (stereo not drawn) | -11.7% (inactive) | -24.6% (inactive) | -27.7% (inactive) | 7.35% (inactive) | -25.4% (inactive) | -8.95% (inactive)
CCCC(C)C(=O)OCCCc1ccccc1 (stereo not drawn) | 7.55% (inactive) | -5.2% (inactive) | 2.9% (inactive) | -20.1% (inactive) | 18.8% (inactive) | 3.8% (inactive)
C=C1C(=O)C23C(O)CC4C(C)(C)[C@@H](OC(C)=O)CCC4(C)[C@]2(O)CCC1[C@@H]3O (stereo partly drawn) | 46.8% (inactive) | 48.9% (inactive) | 44.9% (inactive) | 40.1% (inactive) | 70.5% (active) | 67% (inactive)
CCCCOC(=O)/C(CC(=O)C=C(C)C)=N\NS(=O)(=O)c1ccc(C)cc1 | 1.75% (inactive) | -14.1% (inactive) | -10.5% (inactive) | 5.3% (inactive) | -8.5% (inactive) | -5.75% (inactive)
COc1nc(NC2OCC(O)C(O)C2O)c(C(C)=O)c(=O)n1C (stereo not drawn) | 3.5% (inactive) | -2.65% (inactive) | 7.05% (inactive) | -0.25% (inactive) | -19.4% (inactive) | -0.7% (inactive)
COc1ccccc1/C=C1\CCC(CCN(C)C)(C2=CCCC2)C1=O (stereo not drawn) | -3.05% (inactive) | -11.8% (inactive) | -27.5% (inactive) | 11.1% (inactive) | -17.7% (inactive) | 24.4% (inactive)
CC(CN(C)C)C(=O)C(=Cc1ccccc1)C(=O)C(C)CN(C)C (stereo not drawn) | 40.1% (inactive) | 13.1% (inactive) | 16.9% (inactive) | 22.5% (inactive) | -2.5% (inactive) | 20% (inactive)
COc1ccc(/C=C2\N=C(c3ccc(N)cc3)OC2=O)cc1OC | 10.1% (inactive) | -0.05% (inactive) | 13.2% (inactive) | 20.1% (inactive) | 10.3% (inactive) | 19.9% (inactive)
Nc1ccn(C2OC(CO)C(O)C2Br)c(=O)n1 (stereo not drawn) | 3.9% (inactive) | 8.75% (inactive) | 14.2% (inactive) | -12% (inactive) | -10.1% (inactive) | 14.1% (inactive)

Compound | growth inhibition [1] | growth inhibition [2] | growth inhibition [3] | growth inhibition [4] | growth inhibition [5] | growth inhibition [6]
Nc1ccc([N+](=O)[O-])c(F)c1 | -6.05% (inactive) | -6.8% (inactive) | -3.25% (inactive) | -11.8% (inactive) | 10.1% (inactive) | 9.15% (inactive)
COc1ccc(/C=C2/SC(=Nc3ccccc3)N(NC(=O)Cc3ccccc3)C2=O)cc1 | -22.7% (inactive) | -14.2% (inactive) | 13.7% (inactive) | -16.6% (inactive) | -26.6% (inactive) | -22.2% (inactive)
O=C(O)c1ccc(-c2c3ccc(=O)cc-3oc3cc(O)ccc23)cc1 | 18% (inactive) | -30.1% (inactive) | 6.05% (inactive) | 22.1% (inactive) | 23.9% (inactive) | 20.4% (inactive)
NC(=O)Nc1ccc([N+](=O)[O-])cc1 | 4.65% (inactive) | -2.9% (inactive) | -2.6% (inactive) | -51.6% (inactive) | -11.9% (inactive) | 2.05% (inactive)
O=C(/C=C\c1ccc([N+](=O)[O-])cc1)c1ccccc1 | -1.6% (inactive) | -6.1% (inactive) | -2.4% (inactive) | -28.3% (inactive) | -3.6% (inactive) | -16.2% (inactive)
COc1ccc2c(c1O)-c1cccc3c1C(C2)N(CCOCCCl)CC3 (stereo not drawn) | 28.4% (inactive) | -12.8% (inactive) | -19.9% (inactive) | 12.9% (inactive) | 3.15% (inactive) | -8.85% (inactive)
OC(CCN1CC2CCC(CC2)C1)(Cc1ccccc1)c1ccc(F)cc1 (stereo not drawn) | -3.8% (inactive) | -7.9% (inactive) | 23.1% (inactive) | -5.15% (inactive) | 22.6% (inactive) | -7.25% (inactive)
CC1(Br)CC2=C(CC1(C)Br)C(=O)C(c1ccccc1)=C(c1ccccc1)C2=O (stereo not drawn) | 9.25% (inactive) | 17.1% (inactive) | 39.2% (inactive) | 25% (inactive) | 12.3% (inactive) | 23.4% (inactive)
COc1cc2oc(-c3ccc(O)cc3)c(OC3OC(C)C(O)C(O)C3O)c(=O)c2c(O)c1OC (stereo not drawn) | 0.45% (inactive) | -13.8% (inactive) | -15.6% (inactive) | 9.4% (inactive) | -7.95% (inactive) | -74.6% (inactive)
O=C(O)/C(Cc1ccnc2ccccc12)=N\O | -1.35% (inactive) | 2.7% (inactive) | -15.4% (inactive) | -0.05% (inactive) | -22.7% (inactive) | 0.4% (inactive)
O=C(O)c1c(Cl)ccc(F)c1Cl | 9.45% (inactive) | 1.2% (inactive) | 4.5% (inactive) | -11.9% (inactive) | 11.3% (inactive) | 8.35% (inactive)
COc1cc(CCNC2=CC(=O)c3ncccc3C2=O)ccc1O | 31.6% (inactive) | 34% (inactive) | -8.25% (inactive) | 4.95% (inactive) | 5.8% (inactive) | 14.3% (inactive)
CCOC(=O)/C(=C\c1ccc(N(C)C)cc1)S(=O)(=O)C(F)(F)C(F)(F)C(F)(F)C(F)(F)F | 2% (inactive) | 9.6% (inactive) | 6.1% (inactive) | -9.7% (inactive) | 4.75% (inactive) | 15.2% (inactive)
Cc1c2cnccc2c(C)c2c1c1ccccc1n2CCCCCCCl | 94.5% (active) | 69% (inactive) | 49.8% (inactive) | 66% (inactive) | 95.7% (active) | 98.5% (active)
Nc1nc(N)c2nc(-c3ccc(N(CCO)CCO)cc3)c(N)nc2n1 | -13.1% (inactive) | -14.8% (inactive) | -11.9% (inactive) | -34.9% (inactive) | 3.15% (inactive) | -15.9% (inactive)
O=C(c1ccccc1)C1Nc2ccccc2CO1 (stereo not drawn) | -5% (inactive) | -13.3% (inactive) | -13.5% (inactive) | -23.4% (inactive) | -1.6% (inactive) | 28.9% (inactive)
COc1ccc(Nc2cc[nH]c(=O)c2NC(C)=O)cc1 | 20.7% (inactive) | 4.9% (inactive) | 32.3% (inactive) | 14.7% (inactive) | 9.75% (inactive) | 21% (inactive)
COC(=O)C1=C(\N2CCOCC2)CCCC/C=C\1C(=O)OC | -2.55% (inactive) | 1.15% (inactive) | -4.9% (inactive) | -10.3% (inactive) | 3.65% (inactive) | -4.5% (inactive)
CCCCOC(=O)c1ccc(NC(=O)Nc2ccc([N+](=O)[O-])cc2OC)cc1 | -24.2% (inactive) | -11.1% (inactive) | -17.6% (inactive) | 50.7% (inactive) | -0.8% (inactive) | 6.05% (inactive)
